Experimental data: PubChem BioAssay (NCI)
Compounds without any hit were thinned out: in the full panel of roughly 79,000, 15% have a hit. Active and inactive are the calls of the source. Cut-off read from the data, not from the text of the source: active = growth inhibition above about 70%; inactive = the rest.

Experiments:
[1] = NCI Yeast Anticancer Drug Screen. Data for the rad52 strain (AID 147);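 note: 0% = growth of vehicle-treated control cultures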; details: S. cerevisiae rad52 mutant growth inhibition, hits give high values
Outline: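 Vehicle-treated cultures served as the reference for growth inhibition of compound-exposed yeast bearing a DNA repair mutation.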

[2] = NCI Yeast Anticancer Drug Screen. Data for the wt1 strain (AID 149);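 note: 0% = growth of vehicle-treated wt1 cultures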; details: S. cerevisiae wt1 strain (SPY 50644) growth inhibition, hits give high values
Outline: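 Vehicle-normalised growth inhibition; strain wt1; compound exposure.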

[3] = NCI Yeast Anticancer Drug Screen. Data for the rad50EPP+ strain (AID 151);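 note: 0% = growth of vehicle-treated control cultures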; details: S. cerevisiae rad50 mutant strain, hits give high values
Outline: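 In this screen, rad50EPP+ yeast were exposed to compounds. Growth inhibition was scored against vehicle-treated controls.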

[4] = NCI Yeast Anticancer Drug Screen. Data for the mgt1 strain (AID 153); details: S. cerevisiae mgt1 mutant growth inhibition, hits give high values
Outline: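 mgt1 strain exposed; growth vs vehicle control recorded as inhibition.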

[5] = NCI Yeast Anticancer Drug Screen. Data for the rad50 strain (AID 155);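 note: 0% = growth of vehicle-only cultures of the same strain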; details: S. cerevisiae rad50 strain growth inhibition, hits give high values
Outline: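 A DNA repair-deficient yeast mutant serves as the test organism; compound-induced growth inhibition is calculated against vehicle-treated cells.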

[6] = NCI Yeast Anticancer Drug Screen. Data for the mec2-1 strain (AID 157); details: S. cerevisiae mec2-1 strain, hits give high values
Outline: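 Vehicle-treated cultures served as reference for growth inhibition of compound-exposed mec2-1 yeast.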

[7] = NCI Yeast Anticancer Drug Screen. Data for the sgs1 mgt1 strain (AID 161);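 note: 0% = growth of cultures given vehicle only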; details: S. cerevisiae sgs1 mgt1 strain, hits give high values
Outline: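 Read-out: growth inhibition vs vehicle controls. Cells: mutant yeast strain deficient in DNA damage repair.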

[8] = NCI Yeast Anticancer Drug Screen. Data for the CLN2oe strain (AID 163);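 note: 0% = growth of vehicle-only control cultures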; details: S. cerevisiae CLN2oe strain, hits give high values
Outline: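 Inhibition relative to vehicle-treated yeast is reported. Cells: strain with genetic alteration in cell-cycle control, grown with compound.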

[9] = NCI Yeast Anticancer Drug Screen. Data for the cln2 rad14 strain (AID 165);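 note: 0% = growth equal to vehicle treated cultures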; details: S. cerevisiae cln2 rad14 strain, hits give high values
Outline: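 Each compound was tested on cln2 rad14 yeast. Inhibition of growth was calculated against vehicle-exposed controls.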

[10] = NCI Yeast Anticancer Drug Screen. Data for the bub3 strain (AID 167); details: S. cerevisiae bub3 mutant strain, hits give high values
Outline: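 Inhibition values come from growth of compound-treated mutant yeast normalised to vehicle-treated controls.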

[11] = NCI Yeast Anticancer Drug Screen. Data for the wt2 strain (AID 169);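 note: 0% = growth of vehicle-treated yeast cultures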; details: S. cerevisiae wt2 strain growth inhibition, hits give high values
Outline: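 Inhibition of yeast growth was determined after compound treatment, normalised to controls receiving only vehicle.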

[12] = NCI Yeast Anticancer Drug Screen. Data for the mlh1 strain (AID 171);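 note: 0% = growth of vehicle-treated control cultures of the same strain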; details: S. cerevisiae mlh1 strain growth inhibition, hits give high values
Outline: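 Vehicle-normalised growth inhibition of a repair- or checkpoint-altered yeast strain following compound treatment.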

[13] = NCI Yeast Anticancer Drug Screen. Data for the sgs1 strain (AID 173);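 note: 0% = growth of vehicle-only control cultures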; details: S. cerevisiae sgs1 mutant, hits give high values
Outline: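 Screen format: yeast with repair or checkpoint alterations, compound exposure, growth read relative to vehicle.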

[14] = NCI Yeast Anticancer Drug Screen. Data for the mlh1 rad18 strain (AID 175); details: S. cerevisiae mlh1 rad18 strain growth inhibition, hits give high values
Outline: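 Vehicle-treated cultures served as the reference for growth inhibition in a yeast strain carrying DNA damage repair alterations exposed to each compound.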

[15] = NCI Yeast Anticancer Drug Screen. Data for the rad18 strain (AID 177); details: S. cerevisiae rad18 mutant growth inhibition, hits give high values
Outline: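 Test articles were incubated with altered yeast defective in DNA damage repair. Results are given as inhibition of growth versus vehicle.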

[16] = at 5.0 µM (retest, dose inferred, filed as 0.5)
[17] = at 50.0 µM (retest, dose inferred, filed as 5.0)

Measured: growth inhibition

CCOC(=O)/C(=C\c1ccc(F)cc1)C(C)=O
inactive: [1]; at 1.2 µM -43% | [1]; at 3.7 µM -17% | [1]; at 11.0 µM 57% | [2]; at 1.2 µM -17% | [2]; at 3.7 µM 4% | [2]; at 11.0 µM 48% | [3]; at 1.2 µM 8% | [3]; at 3.7 µM 30% | [3]; at 11.0 µM 68% | [4]; at 1.2 µM -19% | [4]; at 3.7 µM 6% | [5]; at 1.2 µM -7% | [5]; at 3.7 µM 19% | [5]; [16] 30% | [6]; at 1.2 µM -43% | [6]; at 3.7 µM -3% | [6]; [16] 0% | [7]; [16] 21% | [8]; at 1.2 µM 6% | [8]; at 3.7 µM 4% | [8]; at 11.0 µM 67% | [9]; [16] 9% | [10]; at 1.2 µM 9% | [10]; at 3.7 µM 37% | [10]; [16] 48% | [11]; at 1.2 µM -35% | [11]; at 3.7 µM -17% | [11]; at 11.0 µM 62% | [12]; at 1.2 µM 2% | [12]; at 3.7 µM 42% | [13]; at 1.2 µM -2% | [13]; at 3.7 µM 22% | [14]; [16] 6% | [15]; at 1.2 µM -34% | [15]; at 3.7 µM 14%
active: [1]; at 33.0 µM 94% | [1]; at 100.0 µM 98% | [2]; at 33.0 µM 93% | [2]; at 100.0 µM 98% | [3]; at 33.0 µM 93% | [3]; at 100.0 µM 98% | [4]; at 11.0 µM 77% | [4]; at 33.0 µM 96% | [4]; at 100.0 µM 99% | [5]; at 11.0 µM 72% | [5]; at 33.0 µM 95% | [5]; [17] 97% | [5]; at 50.0 µM 91.8% | [5]; at 100.0 µM 97% | [6]; at 11.0 µM 74% | [6]; at 33.0 µM 95% | [6]; [17] 98% | [6]; at 50.0 µM 93.8% | [6]; at 100.0 µM 97% | [7]; [17] 97% | [7]; at 50.0 µM 93% | [8]; at 33.0 µM 96% | [8]; at 100.0 µM 98% | [9]; [17] 93% | [9]; at 50.0 µM 89% | [10]; at 11.0 µM 91% | [10]; at 33.0 µM 97% | [10]; [17] 97% | [10]; at 50.0 µM 92.1% | [10]; at 100.0 µM 98% | [11]; at 33.0 µM 95% | [11]; at 100.0 µM 98% | [12]; at 11.0 µM 88% | [12]; at 33.0 µM 97% | [12]; at 100.0 µM 97% | [13]; at 11.0 µM 72% | [13]; at 33.0 µM 97% | [13]; at 100.0 µM 98% | [14]; [17] 97% | [14]; at 50.0 µM 91.9% | [15]; at 11.0 µM 77% | [15]; at 33.0 µM 94% | [15]; at 100.0 µM 97%

O=C(NNc1ccccc1)C(CCCCNS(=O)(=O)Cc1ccccc1)NS(=O)(=O)Cc1ccccc1 (stereo unspecified)
active: [1]; at 100.0 µM 72% | [5]; at 100.0 µM 85% | [10]; at 33.0 µM 87% | [10]; [17] 86% | [14]; at 50.0 µM 75.2% | [15]; at 33.0 µM 90%
inactive: [1]; at 1.2 µM 3% | [1]; at 3.7 µM 9% | [1]; at 11.0 µM 29% | [1]; at 33.0 µM 46% | [2]; at 1.2 µM 4% | [2]; at 3.7 µM 9% | [2]; at 11.0 µM 26% | [2]; at 33.0 µM 44% | [2]; at 100.0 µM 54% | [3]; at 1.2 µM 3% | [3]; at 3.7 µM 10% | [3]; at 11.0 µM 25% | [3]; at 33.0 µM 55% | [3]; at 100.0 µM 68% | [4]; at 1.2 µM 0% | [4]; at 3.7 µM 11% | [4]; at 11.0 µM 13% | [4]; at 33.0 µM 18% | [4]; at 100.0 µM 18% | [5]; at 1.2 µM 5% | [5]; at 3.7 µM 10% | [5]; [16] 18% | [5]; at 11.0 µM 36% | [5]; at 33.0 µM 56% | [5]; [17] 53% | [5]; at 50.0 µM 51.2% | [6]; at 1.2 µM -2% | [6]; at 3.7 µM 8% | [6]; [16] 5% | [6]; at 11.0 µM 25% | [6]; at 33.0 µM 48% | [6]; [17] 34% | [6]; at 50.0 µM 26.4% | [6]; at 100.0 µM 39% | [7]; [16] 10% | [7]; [17] 54% | [7]; at 50.0 µM 51.5% | [8]; at 1.2 µM 1% | [8]; at 3.7 µM 6% | [8]; at 11.0 µM 31% | [8]; at 33.0 µM 51% | [8]; at 100.0 µM 44% | [9]; [16] 5% | [9]; [17] 46% | [9]; at 50.0 µM 14.8% | [10]; at 1.2 µM 1% | [10]; at 3.7 µM 3% | [10]; [16] 11% | [10]; at 11.0 µM 44% | [10]; at 50.0 µM 53.6% | [10]; at 100.0 µM 47% | [11]; at 1.2 µM 2% | [11]; at 3.7 µM 6% | [11]; at 11.0 µM 22% | [11]; at 33.0 µM 28% | [11]; at 100.0 µM 51% | [12]; at 1.2 µM 1% | [12]; at 3.7 µM 1% | [12]; at 11.0 µM 11% | [12]; at 33.0 µM 32% | [12]; at 100.0 µM 44% | [13]; at 1.2 µM 2% | [13]; at 3.7 µM 7% | [13]; at 11.0 µM 25% | [13]; at 33.0 µM 42% | [13]; at 100.0 µM 68% | [14]; [16] 14% | [14]; [17] 56% | [15]; at 1.2 µM 2% | [15]; at 3.7 µM 19% | [15]; at 11.0 µM 62% | [15]; at 100.0 µM 50%

CCN(CC)CC(=O)c1ccc2cc(Cl)c3ccccc3c2c1
active: [1]; at 11.0 µM 99% | [1]; at 33.0 µM 98% | [1]; at 100.0 µM 98% | [2]; at 11.0 µM 99% | [2]; at 33.0 µM 98% | [2]; at 100.0 µM 98% | [3]; at 3.7 µM 85% | [3]; at 11.0 µM 98% | [3]; at 33.0 µM 98% | [3]; at 100.0 µM 98% | [4]; at 11.0 µM 99% | [4]; at 33.0 µM 99% | [4]; at 100.0 µM 99% | [5]; at 11.0 µM 98% | [5]; at 33.0 µM 98% | [5]; [17] 98% | [5]; at 50.0 µM 99% | [5]; at 100.0 µM 98%
inactive: [1]; at 1.2 µM 14% | [1]; at 3.7 µM 30% | [2]; at 1.2 µM 6% | [2]; at 3.7 µM 17% | [3]; at 1.2 µM 68% | [4]; at 1.2 µM 0% | [4]; at 3.7 µM 13% | [5]; at 1.2 µM 9% | [5]; at 3.7 µM 18% | [5]; [16] 26% | [6]; at 1.2 µM 12% | [6]; at 3.7 µM 24%
